Experiment [1] in a line: qHTS assay to identify small molecule antagonists of the thyroid receptor (TR) signaling pathway (AID 743065). Also: nearly all actives have a fitted effect of over 55% in size. Also: potency is read from the fitted curve at half-maximal effect. The gist of the method:
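GH3.TRE-Luc rat pituitary cells carrying two TR response elements driving luciferase were plated for 4 h, given compound plus 1 nM T3 (final), and incubated 23.5 h at 37 C. ONE-Glo luminescence measured reporter inhibition; CellTiter-Fluor fluorescence tracked cytotoxicity.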

Experiment [2] relates to thyroid hormone receptor (rat, GH3 cells). The experiment in a line: qHTS assay to identify small molecule agonists of the thyroid receptor (TR) signaling pathway (AID 743066; calls by dose curve). A general note: Quantitative high-throughput screening tests each substance at several concentrations.
Experiment [3] in a line: qHTS assay to identify small molecule antagonists of the estrogen receptor alpha (ER-alpha) signaling pathway - cell viability counter screen (AID 743074; calls by dose curve;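 also: HEK293 cells carrying ER-alpha-UAS-bla reporter stimulated with 17beta-estradiol; nearly all actives have a fitted effect of over 45% in size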).
The nature of experiment [4]: qHTS assay to identify small molecule antagonists of the estrogen receptor alpha (ER-alpha) signaling pathway using the BG1 cell line - cell viability counter screen (AID 743081).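 Also: compound given together with 17beta-estradiol as the ER stimulus; series mostly up to about 70 µM; nearly all actives have a fitted effect of over 45% in size.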
The next experiment has as its target Aromatase (Homo sapiens) (UniProt P11511). In words: qHTS assay to identify aromatase inhibitors (AID 743083). Also: series mostly up to about 70 µM; nearly all actives have a fitted effect of over 55% in size.
Experiment [5] deals with Aryl hydrocarbon receptor (Homo sapiens) (UniProt P35869). In words: qHTS assay to identify small molecule that activate the aryl hydrocarbon receptor (AhR) signaling pathway (AID 743085).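 Also: HG2L7.5c1 human HepG2 liver cells with stably integrated DRE-driven firefly reporter; series mostly up to about 70 µM; nearly all actives have a fitted effect of over 15% in size.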 The gist of the method:
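A multiplexed format paired cell viability (CellTiter-Fluor fluorescence) with AhR-dependent luciferase output (ONE-Glo luminescence) in the same wells of HepG2 DRE-luc cells after 24 h compound exposure at 37C.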

Experiment [6] is described as follows: qHTS assay to identify small molecule that activate the aryl hydrocarbon receptor (AhR) signaling pathway - cell viability counter screen (AID 743086).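 Also: HepG2 liver cells carrying the AhR DRE luciferase reporter; series mostly up to about 70 µM; nearly all actives have a fitted effect of over 45% in size.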 The gist of the method: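 HepG2-AhR-luc (HG2L7.5c1) cells, 4000/well, were preincubated 5 h at 37C, exposed to compound in qHTS format for 24 hr at 37C, then given CellTiter-Fluor for 30 min; viability was read as fluorescence in the reporter wells.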

The target of experiment [7] is Peroxisome proliferator-activated receptor gamma (Homo sapiens) (UniProt P37231). In words: qHTS assay to identify small molecule agonists of the peroxisome proliferator-activated receptor gamma (PPARg) signaling pathway (AID 743094; active = well fitted activation curve with a large enough effect in the signal ratio in the repeat runs, not every such curve was filed as active; the % refers to the signal ratio). The gist of the method: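 HEK293H PPARg-bla cells, 5 h settle at 37C/5% CO2; compound (DMSO) 17 h, 37C; B/G FRET substrate 1 h RT; fluorescence intensity read-out. qHTS format.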
Sequence of Peroxisome proliferator-activated receptor gamma (Homo sapiens) (P37231 whole entry, looked up): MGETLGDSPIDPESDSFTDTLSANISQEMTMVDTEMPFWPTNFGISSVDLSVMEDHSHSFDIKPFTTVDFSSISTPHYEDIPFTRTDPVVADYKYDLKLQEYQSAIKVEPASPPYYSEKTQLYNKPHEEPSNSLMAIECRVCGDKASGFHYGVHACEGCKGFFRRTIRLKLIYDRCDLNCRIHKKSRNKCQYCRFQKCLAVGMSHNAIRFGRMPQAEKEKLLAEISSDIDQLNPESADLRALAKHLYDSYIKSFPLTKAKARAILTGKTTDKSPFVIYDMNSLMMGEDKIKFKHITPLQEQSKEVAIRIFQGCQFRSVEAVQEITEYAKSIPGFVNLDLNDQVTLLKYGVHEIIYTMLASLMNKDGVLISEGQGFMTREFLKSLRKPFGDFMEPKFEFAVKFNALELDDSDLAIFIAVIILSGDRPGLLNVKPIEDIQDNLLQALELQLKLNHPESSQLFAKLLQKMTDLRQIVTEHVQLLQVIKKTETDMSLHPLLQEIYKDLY

Experiment [8] has the same target. The experiment in a line: qHTS assay to identify small molecule antagonists of the peroxisome proliferator-activated receptor gamma (PPARg) signaling pathway (AID 743191; calls by dose curve; also: nearly all actives have a fitted effect of over 30% in size; also: potency is read from the fitted curve at half-maximal effect). The gist of the method:
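GeneBLAzer PPARg UAS-bla HEK293H cells carrying a UAS-driven beta-lactamase reporter were plated at 3000 cells/well, preincubated 5 h at 37C, then given compound for 17 h at 37C; LiveBLAzer B/G FRET substrate was read after 1 h at room temperature.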

The nature of experiment [9]: qHTS assay to identify small molecule antagonists of the peroxisome proliferator-activated receptor gamma (PPARg) signaling pathway - cell viability counter screen (AID 743194). Also: nearly all actives have a fitted effect of over 55% in size. The gist of the method: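 PPARg-UAS-bla HEK293H cells were plated, rested 5 h at 37 C, then treated with compounds plus rosiglitazone (50 nM final) for 17 h at 37 C; viability was then read by CellTiter-Glo luminescence after 30 min at room temperature.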

A short description of experiment [10]: qHTS assay for small molecule agonists of the antioxidant response element (ARE) signaling pathway (AID 743202; active = well fitted activation curve with a large enough effect in the signal ratio in the repeat runs, not every such curve was filed as active; the % refers to the signal ratio; also: potency is read from the fitted curve at half-maximal effect). In short, it runs like this:
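Steps: seed ARE-bla HepG2 cells (2,000/well); incubate 5 h at 37 C; add compounds by pin tool; incubate 16 h at 37 C; add FRET substrate; read fluorescence after 2 h at RT.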

A short description of experiment [11]: qHTS assay for small molecule agonists of the antioxidant response element (ARE) signaling pathway - cell viability counter screen (AID 743203; calls by dose curve; also: nearly all actives have a fitted effect of over 55% in size). In short, it runs like this: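 Luminescence read-out (CellTiter-Glo, 30 min at room temperature) measured cell viability in the same wells as the ARE beta-lactamase reporter. HepG2 ARE-bla cells were treated with compounds for 16 hrs at 37C/5% CO2.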

Experiment [12] can be described thus: qHTS assay for small molecule activators of the heat shock response signaling pathway - cell viability counter screen (AID 743209). Also: nearly all actives have a fitted effect of over 50% in size. In short, it runs like this:
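HSE-bla HeLa; 1500 cells/well; overnight 37 C, 5% CO2; compound 5 h 37 C; LiveBLAzer B/G substrate 2.5 h RT; CellTiter-Glo 30 min RT; luminescence.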

Experiment [13] in a line: qHTS assay for small molecule activators of the heat shock response signaling pathway (AID 743210; active = well fitted activation curve with a large enough effect in the signal ratio in the repeat runs, with a control signal flat, not every such curve was filed as active; the % refers to the signal ratio;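 also: HeLa cells with beta-lactamase reporter driven by heat shock elements; series mostly up to about 63 µM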). The gist of the method:
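Activation of heat shock element-controlled beta-lactamase expression is measured in HeLa cells by LiveBLAzer FRET fluorescence, with compound exposure lasting 5 h at 37 C and substrate loading 2.5 h at room temperature.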

Experiment [14] can be described thus: qHTS assay to identify small molecule agonists of the peroxisome proliferator-activated receptor delta (PPARd) signaling pathway - cell viability counter screen (AID 743211). Also: nearly all actives have a fitted effect of over 55% in size. Also: potency is read from the fitted curve at half-maximal effect. The gist of the method: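 Tox21 library compounds, delivered in DMSO, were incubated 17 h with PPARd-bla HEK293H cells; cytotoxicity was taken from CellTiter-Glo luminescence read 30 min after reagent addition.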

The nature of experiment [15]: qHTS assay to identify aromatase inhibitors - cell viability counter screen (AID 743084).
Experiment [16] addresses Estrogen receptor (Homo sapiens) (UniProt P03372). The experiment in a line: qHTS assay to identify small molecule agonists of the estrogen receptor alpha (ER-alpha) signaling pathway (AID 743075; calls by dose curve;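 also: HEK293 GripTite cells with ER-alpha and UAS-driven beta-lactamase reporter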).
Experiment [17] shares this target. In words: qHTS assay to identify small molecule agonists of the estrogen receptor alpha (ER-alpha) signaling pathway using the BG1 cell line (AID 743079). Also: nearly all actives have a fitted effect of over 20% in size.

Records with an inconclusive call do not appear. Calls of active or inactive are those of the source. Unless noted, calls follow the shape of the dose curve; as a rule, active = well fitted curve in the direction sought with a large enough effect in the repeat runs; inconclusive = weak or mixed curves; inactive = no such curve, though single readings can be large; an effect the other way counts as inactive or inconclusive.

Sequence of Aryl hydrocarbon receptor (Homo sapiens) (P35869 whole entry, looked up): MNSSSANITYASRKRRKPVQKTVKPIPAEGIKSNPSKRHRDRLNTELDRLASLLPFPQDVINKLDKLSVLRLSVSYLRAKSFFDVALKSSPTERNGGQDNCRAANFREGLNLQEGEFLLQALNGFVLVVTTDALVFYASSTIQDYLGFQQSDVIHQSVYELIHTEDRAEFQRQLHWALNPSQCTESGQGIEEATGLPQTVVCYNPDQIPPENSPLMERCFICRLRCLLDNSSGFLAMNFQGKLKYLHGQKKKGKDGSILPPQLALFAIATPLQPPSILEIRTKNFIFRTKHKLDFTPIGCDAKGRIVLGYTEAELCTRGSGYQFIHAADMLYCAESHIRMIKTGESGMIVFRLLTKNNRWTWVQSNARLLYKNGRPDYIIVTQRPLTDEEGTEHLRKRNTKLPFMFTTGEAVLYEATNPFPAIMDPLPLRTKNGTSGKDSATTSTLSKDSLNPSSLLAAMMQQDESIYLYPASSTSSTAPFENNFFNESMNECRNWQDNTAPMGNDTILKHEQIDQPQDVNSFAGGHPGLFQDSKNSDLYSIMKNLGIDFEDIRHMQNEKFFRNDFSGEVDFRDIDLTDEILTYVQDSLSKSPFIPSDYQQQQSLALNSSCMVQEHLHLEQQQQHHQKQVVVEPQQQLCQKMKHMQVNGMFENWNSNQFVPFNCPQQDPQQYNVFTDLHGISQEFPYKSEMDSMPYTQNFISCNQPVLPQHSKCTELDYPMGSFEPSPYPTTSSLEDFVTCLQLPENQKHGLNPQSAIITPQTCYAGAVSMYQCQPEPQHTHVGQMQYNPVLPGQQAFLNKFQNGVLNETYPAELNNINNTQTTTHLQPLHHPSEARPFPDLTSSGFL
Sequence of Aromatase (Homo sapiens) (P11511 whole entry, looked up): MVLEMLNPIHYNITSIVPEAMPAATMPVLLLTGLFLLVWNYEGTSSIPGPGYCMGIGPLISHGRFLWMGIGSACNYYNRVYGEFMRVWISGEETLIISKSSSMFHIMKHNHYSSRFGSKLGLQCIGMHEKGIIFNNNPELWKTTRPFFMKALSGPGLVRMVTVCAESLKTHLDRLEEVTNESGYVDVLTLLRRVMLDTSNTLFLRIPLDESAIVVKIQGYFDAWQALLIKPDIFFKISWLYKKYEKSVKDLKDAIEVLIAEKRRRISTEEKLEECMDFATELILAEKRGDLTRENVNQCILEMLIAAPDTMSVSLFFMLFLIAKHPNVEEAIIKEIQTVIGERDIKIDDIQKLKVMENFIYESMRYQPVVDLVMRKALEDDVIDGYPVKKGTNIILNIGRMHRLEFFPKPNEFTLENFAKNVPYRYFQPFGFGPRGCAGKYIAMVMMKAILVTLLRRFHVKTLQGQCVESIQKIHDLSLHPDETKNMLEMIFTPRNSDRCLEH
Sequence of Estrogen receptor (Homo sapiens) (P03372 whole entry, looked up): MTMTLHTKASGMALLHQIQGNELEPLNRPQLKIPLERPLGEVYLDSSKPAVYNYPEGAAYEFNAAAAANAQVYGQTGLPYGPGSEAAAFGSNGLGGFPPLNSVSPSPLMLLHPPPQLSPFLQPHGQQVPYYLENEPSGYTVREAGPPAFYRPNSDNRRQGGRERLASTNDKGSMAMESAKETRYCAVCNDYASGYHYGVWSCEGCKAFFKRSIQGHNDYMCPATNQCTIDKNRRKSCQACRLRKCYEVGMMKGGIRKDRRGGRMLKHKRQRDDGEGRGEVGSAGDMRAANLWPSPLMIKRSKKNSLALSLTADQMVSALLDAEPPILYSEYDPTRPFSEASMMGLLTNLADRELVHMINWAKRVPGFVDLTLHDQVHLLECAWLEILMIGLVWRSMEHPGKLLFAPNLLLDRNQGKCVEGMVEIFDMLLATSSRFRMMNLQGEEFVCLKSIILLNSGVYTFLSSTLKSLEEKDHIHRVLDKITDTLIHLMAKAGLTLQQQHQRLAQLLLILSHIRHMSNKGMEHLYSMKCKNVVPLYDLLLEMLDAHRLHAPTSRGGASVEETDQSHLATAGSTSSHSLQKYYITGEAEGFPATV

As to `CCCC1CCC(=O)O1` (configuration not stated), the Potency result (in experiment [1]; in [3]; in [4]; with Aromatase (Homo sapiens); in [5]; in experiment [7]) was “inactive” in each case. For the same compound, the Potency entry in [8], in experiment [9], in [10], in [11], in experiment [13] and in [14] was “inactive” in each case. Further, the call in experiment [2], in experiment [6] and in [12] was inactive.
As to `CC(C)Nc1nc(N)nc(Cl)n1`, the Potency result (in experiment [1]; in experiment [3]; in experiment [4]; with Aromatase (Homo sapiens); in experiment [15]; in experiment [7]) was “inactive” throughout. Further, the Potency entry in experiment [8], in experiment [9], in experiment [10], in experiment [11], in experiment [13] and in experiment [14] was “inactive” in each case. Moreover, the compound was called inactive in experiment [2], in [6] and in [12].
As to `CN(C)Cc1ccccc1`, the Potency entry (in experiment [1]; in experiment [3]; in experiment [4]; in the experiment with Aromatase (Homo sapiens); in experiment [15]; in [7]) was “inactive” throughout. Moreover, the Potency entry in experiment [9], in experiment [10], in [11], in experiment [13] and in [14] was “inactive” throughout. Also, the compound was classed as inactive in experiment [2], in experiment [6] and in experiment [12].
As for `O=C(O)[C@@H](O)[C@H](O)[C@H](O)[C@@H](O)C(=O)O`, the Potency entry (in experiment [1]; in experiment [3]; in experiment [4]; with Aromatase (Homo sapiens); in experiment [15]; in [5]) was “inactive” each time. The Potency entry in [7], in experiment [9], in experiment [10], in [11], in experiment [13] and in [14] was “inactive” throughout. For the same compound, the outcome in experiment [2] and in experiment [6] was inactive.
Consider `CCCCOc1cc(C(=O)NCCN(CC)CC)c2ccccc2n1`, for which the Potency in experiment [1] is 10.1 µM (active). Moreover, the call in experiment [2], in [6] and in experiment [12] was inactive. Besides, the Potency result (in [3]; in [4]; in the experiment with Aromatase (Homo sapiens); in [15]; in experiment [5]; in [7]) was “inactive” each time. Besides, the Potency result in [8], in experiment [11] and in [13] was “inactive” each time.
As for `CC(=O)OC(C)OC(C)=O`, the Potency entry (in experiment [1]; in [3]; in [4]; with Aromatase (Homo sapiens); in [15]; in experiment [5]) was “inactive” in each case. For the same compound, the Potency result in [7], in experiment [9], in experiment [10], in [11], in experiment [13] and in experiment [14] was “inactive” in each case. In addition, the compound was classed as inactive in [2], in experiment [6] and in [12].
Consider `COc1cc(Cl)ccc1Cl`, for which the Potency result (in experiment [1]; in experiment [3]; in experiment [4]; in the experiment with Aromatase (Homo sapiens); in [15]; in [7]) was “inactive” throughout. Besides, the Potency result in experiment [8], in experiment [9], in experiment [10], in [11], in experiment [13] and in experiment [14] was “inactive” each time. The outcome in [2], in [6] and in [12] was inactive.
As for `CC1CN(c2ccccc2)NC1=O` (configuration not stated), the Potency entry (in experiment [1]; in experiment [3]; in experiment [4]; in the experiment with Aromatase (Homo sapiens); in [15]; in [8]) was “inactive” in each case. Further, the Potency result in [11] and in experiment [13] was “inactive” each time. The result in [2], in experiment [6] and in experiment [12] was inactive.
Take `OCc1ccccc1O`: the Potency result (in [1]; in experiment [3]; in experiment [4]; with Aromatase (Homo sapiens); in experiment [15]; in [5]) was “inactive” throughout. The Potency result in experiment [9], in [11], in experiment [13] and in experiment [14] was “inactive” throughout. The result in experiment [2], in experiment [6] and in experiment [12] was inactive.
Regarding `CCN(O)CC`, the Potency entry (in [1]; in [3]; in experiment [4]; with Aromatase (Homo sapiens); in experiment [15]; in experiment [7]) was “inactive” each time. In addition, the Potency entry in experiment [9], in [10], in experiment [11], in [13] and in experiment [14] was “inactive” in each case. The outcome in [2], in experiment [6] and in experiment [12] was inactive.
For the compound `O=c1[nH]cnc2c1ncn2[C@@H]1O[C@H](CO)[C@@H](O)[C@H]1O`, the Potency result (in [1]; in [3]; in [4]; with Aromatase (Homo sapiens); in [15]; in [7]) was “inactive” throughout. In addition, the Potency entry in experiment [8], in [9], in experiment [10], in [11], in [13] and in experiment [14] was “inactive” throughout. For the same compound, the call in experiment [2], in experiment [6] and in experiment [12] was inactive.
On to `CCNCCO`, for which the Potency entry (in experiment [1]; in [3]; in [4]; with Aromatase (Homo sapiens); in [15]; in experiment [5]) was “inactive” each time. The Potency result in experiment [7], in experiment [9], in [10], in experiment [11], in [13] and in experiment [14] was “inactive” throughout. Also, the call in experiment [2], in experiment [6] and in [12] was inactive.
Turning to `Nc1ccc2ccccc2c1S(=O)(=O)O`, the Potency result in experiment [1], in experiment [3], in experiment [4], in experiment [9], in experiment [11] and in experiment [13] was “inactive” each time. Also, the Potency result in experiment [14] was “inactive”. In addition, the call in [2] and in experiment [12] was inactive. In experiment [10], the Potency was 12.4 µM (active).
For the compound `C[C@@H](N)C(=O)O`, the Potency result (in experiment [1]; in experiment [3]; in experiment [4]; in the experiment with Aromatase (Homo sapiens); in [15]; in [7]) was “inactive” each time. The Potency result in experiment [8], in experiment [9], in experiment [10] and in experiment [11] was “inactive” in each case. Further, the compound was called inactive in experiment [2], in [6] and in experiment [12].
Consider `NC(=O)Cc1cccc(C(=O)c2ccccc2)c1N`, for which the Potency entry (in experiment [1]; in [3]; in [4]; with Aromatase (Homo sapiens); in experiment [15]; in experiment [7]) was “inactive” each time. For the same compound, the Potency entry in experiment [8], in experiment [9], in experiment [10], in experiment [11], in experiment [13] and in [14] was “inactive” in each case. In addition, the outcome in experiment [2], in experiment [6] and in [12] was inactive.
In the case of `CCCCC(=O)O[C@]1(C(=O)CO)[C@H](C)C[C@H]2[C@@H]3CCC4=CC(=O)C=C[C@]4(C)[C@@]3(F)[C@@H](O)C[C@@]21C`, the call in experiment [2], in experiment [16], in experiment [6] and in [12] was inactive. The Potency entry (in [3]; in experiment [17]; in experiment [4]; with Aromatase (Homo sapiens); in experiment [15]; in experiment [5]) was “inactive” each time. For the same compound, the Potency entry in [9], in [11], in experiment [13] and in experiment [14] was “inactive” in each case.
Regarding `CCCCCCCCc1ccc(S(=O)(=O)O)cc1`, the Potency entry (in experiment [1]; in experiment [4]; in the experiment with Aromatase (Homo sapiens); in experiment [15]; in experiment [7]; in experiment [9]) was “inactive” each time. Moreover, the Potency result in experiment [11] and in [13] was “inactive” throughout. Also, the call in experiment [2], in [6] and in [12] was inactive. The Potency in experiment [8] and in [14] was 43.3 µM (active) in each case.
As for `CC(C)NCC(O)COc1ccc(CCOCC2CC2)cc1` (configuration not stated), the result in experiment [2], in experiment [6] and in experiment [12] was inactive. For the same compound, the Potency entry (in [3]; in experiment [4]; in the experiment with Aromatase (Homo sapiens); in experiment [15]; in experiment [5]; in experiment [9]) was “inactive” throughout. The Potency entry in experiment [10], in experiment [11], in experiment [13] and in experiment [14] was “inactive” throughout.

Values taken from PubChem BioAssay (Tox21).
